Lassa entry inh = inhibitors of Lassa virus binding or cell entry; Potency, µM (series often up to 37.9 µM), hits mostly inhibitors; actives 1.2% (n = 300,000); Lassa virus pseudotype entry inhibition, cell reporter; calls by dose curve; tested in HEK293 cells; further: nearly all actives have a fitted effect of over 50% in size
CHX counter = counter-screen hit for Shiga toxin inhibitors, cycloheximide. actives 12% (n = 300,000). max response, %. cell reporter, cycloheximide protein synthesis inhibition counterscreen. AID 2314; in the data active means max response mostly above about 13%, no sharp cut-off; inactive means mostly below about 14%; further: read at 38.3 µM for the half of the compounds with a filed dose
Pf growth 48h = P. falciparum growth inhibition at 48 hours (one generation). P. falciparum luciferase growth in erythrocytes, 48 h. Potency, µM (series often up to 28.7 µM), most hits filed as inhibitors. actives 5.9% (n = 310,000). AID 504832
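Compounds are pin-transferred into medium, infected erythrocytes (2% hematocrit, 0.1% parasitemia final) are added, and plates sit one parasite generation at 37 C in 5% CO2. Detection reagent is then added and luminescence measured.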
Pf growth 96h = P. falciparum growth inhibition at 96 hours | Potency, µM (titrated, usually from 28.7 µM), actives largely listed as inhibitors | actives 6.9% (n = 320,000) | P. falciparum luciferase reporter growth, 96 h
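Readout is luminescence from an integrated firefly luciferase in P. falciparum. Red cells, 2% hematocrit and 0.05% parasitemia final, were cultured with compound through two parasite generations (96 hours) at 37 C, 5% CO2.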
MARV entry inh = inhibitors of Marburg virus binding or cell entry; AID 540276; actives 1.8% (n = 300,000); Potency, µM (top dose mostly 37.8 µM), most hits filed as inhibitors; Marburg virus pseudotyped entry inhibition, cell reporter; calls by dose curve; tested in HEK293 cells
Shiga inhibitor = inhibitors of Shiga toxin in Vero cells | Vero cells, Shiga toxin protein synthesis inhibition reporter | inhibition, % at 38.7 µM | actives 9.2% (n = 290,000); in the data active means inhibition mostly above about 28%, no sharp cut-off; inactive means mostly below about 43%
Large screens that a line does not name were inactive. This is a sample that favours compounds with a hit; in the whole collection about 19% have one here. Unless noted, the call rests on the fitted dose curve; in most records, active means well fitted inhibition curve with a large enough effect; inconclusive means small, poorly fitted or top-dose-only effect, or another doubt; inactive means no such curve, though single readings can be large or run the other way.

Cc1onc(-c2ccccc2Cl)c1C(=O)NC(=S)NCC(=O)c1ccccc1	none (no result: Lassa entry inh, MARV entry inh)
COC(=O)[C@@H](c1ccccc1)N(C)S(=O)(=O)c1cccc(S(=O)(=O)N(C)[C@@H](C(=O)OC)c2ccccc2)c1	Pf growth 48h 13µM, Pf growth 96h inconclusive (no result: Lassa entry inh, MARV entry inh)
COc1ccc(CNC(=O)c2cc3c(=O)n4ccccc4nc3n(Cc3ccco3)c2=N)cc1	none (no result: Lassa entry inh, CHX counter, Pf growth 48h, Pf growth 96h, Shiga inhibitor)
Cc1ccc(NC(=O)c2ccc(OC(=O)COc3cccc(Cl)c3)cc2)cc1	CHX counter 36, Pf growth 96h inconclusive, MARV entry inh inconclusive, Shiga inhibitor 51
COc1ccc(NC(=S)NC(=O)CC(C)C)c(OC)c1	CHX counter 21, MARV entry inh inconclusive, Shiga inhibitor 50
CCOC(=O)c1c(CN(C)C)n(-c2ccc(C)cc2)c2cc(Br)c(O)cc12	Lassa entry inh inconclusive, Pf growth 48h 0.74µM, Pf growth 96h 0.33µM, MARV entry inh inconclusive
Cc1ccc(NC(=O)c2ccc(OC(=O)COc3ccc(Cl)cc3C)cc2)cc1	Lassa entry inh inconclusive, CHX counter 46, MARV entry inh inconclusive
COc1ccc(/C=N/NC(=O)C2C3CCCCC32)cc1OC (stereo unspecified)	Lassa entry inh inconclusive, MARV entry inh inconclusive
CCOc1ccc(Br)cc1S(=O)(=O)NC1CC(C)(C)NC(C)(C)C1	Pf growth 48h inconclusive (no result: Lassa entry inh, MARV entry inh)
Cc1ccc(OCc2nnc(SCC(=O)c3ccccc3)n2-c2ccccc2)cc1	Lassa entry inh inconclusive, Pf growth 48h 13µM
O=C(c1cccc2ccccc12)C1CCCN(C(=O)CCN2CCCO2)C1 (stereo unspecified)	Pf growth 96h inconclusive
CCOC(=O)CN1C(=O)N(c2ccccc2OC)S(=O)(=O)c2ccccc21	Pf growth 96h inconclusive (no result: Lassa entry inh, MARV entry inh)
O=C(Nc1ccc(OC(F)F)cc1)c1cc(S(=O)(=O)N2CCCCC2)ccc1N1CCOCC1	Pf growth 48h inconclusive, Pf growth 96h 4.7µM (no result: Lassa entry inh, CHX counter, MARV entry inh, Shiga inhibitor)
O=C(CNc1ccccc1)N/N=C/c1cc([N+](=O)[O-])ccc1N1CCCC1	Pf growth 96h inconclusive, MARV entry inh inconclusive
NS(=O)(=O)c1ccc(CNS(=O)(=O)Cc2ccc(Cl)cc2)cc1	Pf growth 96h inconclusive (no result: Lassa entry inh, MARV entry inh)
COc1ccc(CCNC(=O)c2c[nH]n3c(=O)c(Cc4ccccc4Cl)c(C)nc23)cc1OC	none (no result: CHX counter, Pf growth 48h, Pf growth 96h, MARV entry inh, Shiga inhibitor)
CCC1(c2ccc(F)cc2)NC(=O)N(CC(=O)N2c3ccccc3NC(=O)CC2C)C1=O (stereo unspecified)	none (no result: Lassa entry inh, CHX counter, MARV entry inh, Shiga inhibitor)
Cc1cccn2c(=O)c3cc(C(=O)NCCN4CCOCC4)c(=N)n(CCCN4CCOCC4)c3nc12	Lassa entry inh inconclusive, Pf growth 48h 2.9µM, MARV entry inh 7.9µM
Cc1cccc(CS(=O)(=O)c2nnc([C@H](Cc3ccccc3)NC(=O)OC(C)(C)C)o2)c1	MARV entry inh 16µM (no result: Pf growth 48h)
Cc1nc(N)sc1-c1csc(Nc2ccccc2)n1	CHX counter 24.9, MARV entry inh inconclusive, Shiga inhibitor 51.6
CCCC(=O)N(c1ccc2oc3c(c2c1)CCCC3)S(=O)(=O)c1cc(C)ccc1C	none (no result: CHX counter, Pf growth 48h, Pf growth 96h, Shiga inhibitor)
CC1CCN(CC(=O)N2c3ccccc3CC2C)CC1 (stereo unspecified)	Pf growth 96h 0.59µM, MARV entry inh inconclusive
Cc1ccc(-c2cc(C(=O)N3CCC(C)CC3)c3ccccc3n2)cc1	CHX counter 17, Pf growth 96h inconclusive (no result: Lassa entry inh, MARV entry inh)
O=c1cnnc(SCc2ccc([N+](=O)[O-])cc2)[nH]1	none
Cn1c(=O)c([N+](=O)[O-])c(NC2CCS(=O)(=O)C2)c2ccccc21 (stereo unspecified)	none
Cc1cc(=O)oc2c(C(=O)/C=C/c3ccccc3)c(O)ccc12	Pf growth 48h 5.86µM, MARV entry inh inconclusive (no result: Pf growth 96h)
CC(C)Sc1nc2ccc(N3C(=O)C4CCCCC4C3=O)cc2s1 (stereo unspecified)	CHX counter 24, MARV entry inh inconclusive
COc1cccc(N(CC(=O)Nc2cccc(C(C)=O)c2)S(C)(=O)=O)c1	Pf growth 48h inconclusive (no result: Pf growth 96h)
O=C(COC(=O)c1cc(S(=O)(=O)N2CCCCC2)ccc1N1CCOCC1)c1ccc(F)cc1	Lassa entry inh inconclusive, Pf growth 48h inconclusive (no result: CHX counter, Shiga inhibitor)
O=C(O)C1CCCCC1C(=O)N1CC=C(c2ccccc2)CC1 (stereo unspecified)	CHX counter 27, Shiga inhibitor 53
Cc1ccc(C(=O)OC(C(=O)O)C(OC(=O)c2ccc(C)cc2)C(=O)O)cc1 (stereo unspecified)	Pf growth 48h inconclusive (no result: Lassa entry inh, CHX counter, MARV entry inh, Shiga inhibitor)
CCOC(=O)C1CCN(C(=O)CCN2C(=O)C3C4C=CC(C4)C3C2=O)CC1 (stereo unspecified)	Pf growth 96h 5.22µM
CCN(CC)S(=O)(=O)c1ccc(NC(=O)CSc2nnc(-c3ccc(F)cc3)o2)cc1	Pf growth 48h inconclusive, Pf growth 96h inconclusive
Cc1csc(NC(=O)Cc2c(F)cccc2Cl)n1	CHX counter 35, MARV entry inh inconclusive (no result: Shiga inhibitor)
OC(COc1ccc(CNCCc2ccccc2F)cc1)CN1CCCCC1 (stereo unspecified)	Lassa entry inh inconclusive, Pf growth 48h 6.6µM, MARV entry inh 2.3µM
CN(c1ccccc1)S(=O)(=O)c1cccc(NC(=O)CCNC(=O)c2ccc([N+](=O)[O-])cc2)c1	Lassa entry inh inconclusive (no result: CHX counter, Pf growth 48h, Pf growth 96h, Shiga inhibitor)
O=C(Nc1ccncc1NC(=O)c1cccc([N+](=O)[O-])c1)c1cccc([N+](=O)[O-])c1	Lassa entry inh inconclusive, Pf growth 48h inconclusive, Pf growth 96h 2.3µM
Cn1c(SCC(=O)Nc2nccs2)nnc1C12CC3CC(CC(C3)C1)C2	CHX counter 27
O=[N+]([O-])c1ccc(Cl)c(CN2CCSCC2)c1	Lassa entry inh inconclusive
Cn1c(O)c(N=NC(=S)Nc2ccccc2F)c2cc(S(=O)(=O)N3CCOCC3)ccc21	Lassa entry inh inconclusive, Pf growth 48h inconclusive, Pf growth 96h inconclusive, MARV entry inh inconclusive
CCOC(=O)CSc1nnc(Cn2c(=O)sc3ccccc32)n1-c1ccccc1C	Pf growth 96h 15µM (no result: Lassa entry inh, MARV entry inh)
Cc1ccc2nc(-c3cc(N)cc(N)c3)oc2c1	Lassa entry inh inconclusive, CHX counter 17, MARV entry inh inconclusive
COc1ccc(/C=N/NC(=O)c2cnccn2)cc1O	CHX counter 65.3, MARV entry inh inconclusive, Shiga inhibitor 38.4
O=C(Nc1cccc(C(F)(F)F)c1)c1cccnc1	none (no result: Pf growth 96h)
O=C(/C=C/c1cnc2ccccc2n1)NC12CC3CC(CC(C3)C1)C2	CHX counter 54, Pf growth 96h inconclusive, Shiga inhibitor 136
O=C(Cn1cnnn1)NC1CCCN(Cc2ccccc2F)C1 (stereo unspecified)	Pf growth 96h 5.2µM
CC1C(=O)N2CCCc3cc(NC(=O)COc4ccc(Cl)cc4)cc1c32 (stereo unspecified)	Pf growth 48h inconclusive, Pf growth 96h 14.7µM (no result: CHX counter, Shiga inhibitor)
CN(C)CCCNc1cc(C(C)(C)C)nc2c(-c3ccc(Cl)cc3)cnn12	Lassa entry inh inconclusive, CHX counter 40, Pf growth 48h inconclusive, Pf growth 96h inconclusive, MARV entry inh inconclusive, Shiga inhibitor 53
C/C(=N\NC(=O)c1ccc2ccccc2c1)c1cccs1	CHX counter 45, Shiga inhibitor 94

Compound activity deposited in PubChem BioAssay by National Center for Advancing Translational Sciences (NCATS).
